High-throughput results as filed in PubChem.
The full list was thinned out, with hits kept by preference.
GIRK2 act – Activates human GIRK2-containing potassium channels; P48051; activation (% efficacy), % for hits at 75 µM; 34,000 tested, under 10 active; HEK293 GIRK2/NPY4 cells, thallium flux fluorescence;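 active = primary screen hit, no activity in plain HEK293 cells, and in GIRK2-only cells above 5% efficacy rising with concentration; inactive = the rest, including fluorescent compounds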;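 note: efficacy is normalized control-subtracted fluorescence 15 s after thallium addition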
AMPAR-TARP mod – modulators of AMPA receptor GluA2-stargazin complexes; O88602+P19491; HEK293 GluA2+stargazin, membrane potential dye (FDSS), glutamate EC50; hits were called plate by plate, in both directions; hit rate 3.5% among 40,000; calls only at 30 µM;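 active = any of four per-well response measures lying three or more SD from its plate-wide compound average, in either direction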
Target sequence (O88602 whole entry, looked up): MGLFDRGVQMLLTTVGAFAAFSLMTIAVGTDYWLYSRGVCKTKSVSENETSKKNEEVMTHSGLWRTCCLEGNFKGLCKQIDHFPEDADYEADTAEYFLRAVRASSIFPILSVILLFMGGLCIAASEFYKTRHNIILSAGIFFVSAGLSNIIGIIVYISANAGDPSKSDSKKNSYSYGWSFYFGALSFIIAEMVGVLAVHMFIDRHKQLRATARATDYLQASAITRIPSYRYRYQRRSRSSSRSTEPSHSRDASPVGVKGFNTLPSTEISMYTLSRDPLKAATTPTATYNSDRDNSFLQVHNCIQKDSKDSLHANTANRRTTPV
Target sequence (P19491 whole entry, looked up): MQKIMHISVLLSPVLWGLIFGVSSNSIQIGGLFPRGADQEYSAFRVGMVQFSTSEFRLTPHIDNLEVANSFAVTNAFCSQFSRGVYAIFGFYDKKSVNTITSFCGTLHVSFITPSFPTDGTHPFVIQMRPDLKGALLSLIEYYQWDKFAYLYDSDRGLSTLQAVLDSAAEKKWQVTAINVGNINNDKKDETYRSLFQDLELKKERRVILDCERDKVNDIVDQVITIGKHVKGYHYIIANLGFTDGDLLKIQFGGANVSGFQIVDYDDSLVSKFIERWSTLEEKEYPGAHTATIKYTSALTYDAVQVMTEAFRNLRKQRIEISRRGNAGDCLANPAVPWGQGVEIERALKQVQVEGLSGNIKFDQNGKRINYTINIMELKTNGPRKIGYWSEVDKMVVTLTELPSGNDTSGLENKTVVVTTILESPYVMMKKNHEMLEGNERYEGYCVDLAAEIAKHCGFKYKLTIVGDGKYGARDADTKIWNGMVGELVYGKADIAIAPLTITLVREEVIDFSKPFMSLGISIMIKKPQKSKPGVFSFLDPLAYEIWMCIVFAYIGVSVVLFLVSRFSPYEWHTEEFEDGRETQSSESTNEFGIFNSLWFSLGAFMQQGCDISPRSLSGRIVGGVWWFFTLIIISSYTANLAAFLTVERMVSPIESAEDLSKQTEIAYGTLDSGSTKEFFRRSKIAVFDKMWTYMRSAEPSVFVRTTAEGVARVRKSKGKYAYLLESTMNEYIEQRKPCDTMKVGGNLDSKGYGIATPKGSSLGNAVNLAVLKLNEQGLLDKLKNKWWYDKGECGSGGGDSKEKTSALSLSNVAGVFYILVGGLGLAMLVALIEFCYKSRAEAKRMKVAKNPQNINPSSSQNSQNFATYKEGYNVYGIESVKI
Large screens that a line does not name were inactive.

O=C(Cn1cnc(-c2ccc(Cl)cc2)cc1=O)Nc1cccnc1	none (no result: AMPAR-TARP mod)
COc1cc(C)ccc1OCC(=O)N1CCN(c2ccc3nncn3n2)CC1	none
COc1ccc(S(=O)(=O)NCC(O)(c2ccccc2)C(F)(F)F)cc1Cl (configuration not stated)	AMPAR-TARP mod active
O=C(Nc1nc2ccc([N+](=O)[O-])cc2s1)c1ccc(=O)n(Cc2ccccc2)c1	AMPAR-TARP mod active
O=C(NCC(O)(c1ccccc1)C(F)(F)F)c1ccc(Cl)c(Cl)c1 (configuration not stated)	none
CCn1c(C2CC(=O)N(Cc3ccccc3)C2)nc2ccccc21 (configuration not stated)	none (no result: GIRK2 act)
NC(=O)c1coc(NC(=O)c2ccsc2)n1	none (no result: AMPAR-TARP mod)
CN1C(=O)c2ccc(NC(=O)c3ccno3)cc2C1=O	AMPAR-TARP mod active (no result: GIRK2 act)
O=C1CC(c2nc3ccccc3n2CC2CCCCC2)CN1CCc1ccccc1 (configuration not stated)	AMPAR-TARP mod active (no result: GIRK2 act)
CC1Cc2cc(-c3cc(CC(=O)NCc4ccco4)no3)ccc2O1 (configuration not stated)	AMPAR-TARP mod active
CCOc1ccc(C2=NN3C(C2)c2ccccc2OC3c2ccncc2)cc1 (configuration not stated)	none
Cc1cccc(CC(=O)NCC2CCN(C(=O)NC(C)(C)C)CC2)c1	none (no result: AMPAR-TARP mod)
COc1ccc(C2(C(=O)Nc3ccc(C(=O)N4CCCC4)cc3)CCOCC2)cc1	none (no result: GIRK2 act)
CCS(=O)(=O)c1ccc(CC(=O)Nc2ccc3c(c2)C(=O)NC3=O)cc1	none (no result: GIRK2 act)
Cn1cccc1C(O)CNC(=O)C(=O)NCc1ccc(F)cc1 (configuration not stated)	none
O=C(Nc1nc2ccc([N+](=O)[O-])cc2s1)c1ccc(S(=O)(=O)N2CCCCC2)cc1	none (no result: GIRK2 act)
COc1ccccc1CCNC(=O)CC1CCCCN1S(=O)(=O)c1ccc(Cl)cc1 (configuration not stated)	AMPAR-TARP mod active (no result: GIRK2 act)
Cc1nc(Nc2cccc(F)c2)nc(N2CCOCC2)c1[N+](=O)[O-]	none
CCCOc1cn(-c2ccc(F)cc2)nc1C(=O)NCCC(C)C	AMPAR-TARP mod active
COc1ccc(CNC(=O)C(=O)NCCC2CCCCN2S(=O)(=O)c2ccccc2)cc1 (configuration not stated)	none (no result: GIRK2 act)
O=C(c1ccc2nsnc2c1)N1CCN(c2ccc(-c3cccnc3)nn2)CC1	none
CN(C)C(CNC(=O)c1ccccc1Cl)c1cccc2ccccc12 (configuration not stated)	none (no result: GIRK2 act)
CCOC(=O)N1CCc2c(sc(NC(=O)c3cc(C)n(CC)n3)c2C(N)=O)C1	none (no result: AMPAR-TARP mod)
Cc1cc(N2CCN(Cc3ccccc3)CC2)nc(-n2cc([N+](=O)[O-])cn2)n1	AMPAR-TARP mod active
Cc1ccc(-n2nnc3c(N4CCN(C(=O)c5ccc(Br)o5)CC4)ncnc32)cc1	none (no result: GIRK2 act)
O=C(Nc1ccc2scnc2c1)C1CCCCC1	none
O=C(NCC(F)(F)F)C1CCN(C(=O)CSCc2ccccc2)CC1	none (no result: AMPAR-TARP mod)
O=S(=O)(NC1CCCC1)c1cccc2cnccc12	AMPAR-TARP mod active
CN(C)C(=O)Cc1ccc(NC(=O)Nc2ccc(Cl)c(Cl)c2)cc1	AMPAR-TARP mod active
Cc1ccc2nc(NC(=O)c3ccc(S(=O)(=O)C(C)C)cc3)sc2c1	AMPAR-TARP mod active (no result: GIRK2 act)
COc1ccccc1CNC(=O)c1cc2cccnc2n(C)c1=O	none
CN1CC(c2nc3ccccc3n2Cc2ccccc2F)CC1=O (configuration not stated)	none (no result: GIRK2 act)
CC(c1ccccc1)n1c(C2CC(=O)N(Cc3ccccc3)C2)nc2ccccc21 (configuration not stated)	AMPAR-TARP mod active (no result: GIRK2 act)
NS(=O)(=O)c1ccc(CNC(=O)Cc2csc(Nc3ccccc3)n2)cc1	none
O=C(Nc1ccc(OC(F)(F)F)cc1)c1ccc(S(=O)(=O)NCc2cccs2)o1	AMPAR-TARP mod active
CCCCNC(=O)c1nnn(-c2ccc(OC)cc2)c1C	none
CCN1CC(c2nc3ccccc3n2Cc2ccccc2)CC1=O (configuration not stated)	none (no result: GIRK2 act)
CCOc1ccc(C(C)C)cc1S(=O)(=O)NCCOc1ccc(-c2ccccc2)nn1	AMPAR-TARP mod active
O=C1S/C(=C\c2cccc([N+](=O)[O-])c2)C(=O)N1c1ccc(F)cc1	AMPAR-TARP mod active
CN1CCN(n2c3c(c(SCC(=O)NC4CCCCC4)nc2=O)CCC3)CC1	none
COc1nn(C)cc1C(=O)NCC(=O)NCC(F)(F)F	none
COc1ccc(-c2c(C)nn3c(N4CCN(Cc5ccccc5)CC4)cc(C)nc23)cc1OC	AMPAR-TARP mod active
Cc1cc(NC(=O)c2ccc([N+](=O)[O-])c(C)c2)ccc1N1CCCCC1=O	none
Cn1c(-c2ccccn2)nn(CCNC(=O)C2(c3ccc(Cl)cc3)CCCC2)c1=O	AMPAR-TARP mod active
Cc1cc(Nc2ccccc2)nc(N2CCN(C(=O)c3ccc4c(c3)OCO4)CC2)n1	none (no result: GIRK2 act)
COc1coc(C(=O)Nc2nc3ccc([N+](=O)[O-])cc3s2)cc1=O	AMPAR-TARP mod active
O=C(Nc1ccc([N+](=O)[O-])cc1)C1CCCN(c2ccc(-c3ccccc3)nn2)C1 (configuration not stated)	none
Cn1c(N=Nc2c(O)[nH]c(=O)[nH]c2=O)nc2c1c(=O)n(Cc1ccccc1)c(=O)n2C	none (no result: GIRK2 act)
O=C(NCC(O)c1ccsc1)C1CC1 (configuration not stated)	none
COc1ccc(NS(=O)(=O)c2ccccc2Cl)cc1N1CCCC1=O	none
Cc1cc(C)n(-c2nc3c(c(=O)n2CC(=O)NCc2ccco2)CCCC3)n1	AMPAR-TARP mod active
O=C(NCC(O)(c1ccccc1)C(F)(F)F)C1c2ccccc2Oc2ccccc21 (configuration not stated)	AMPAR-TARP mod active
COc1ccccc1CNC(=O)CSc1ccc(NC(=O)c2ccco2)nn1	none
CCCS(=O)(=O)N1CCN=C1SCc1ccc(Br)cc1	none (no result: GIRK2 act)
CCn1nc(C(=O)Nc2nc3c(C(C)C)cccc3s2)cc1C	none (no result: AMPAR-TARP mod)
O=C(Cc1ccc(Cl)cc1)N1CCN(c2ccc(Nc3ccccn3)nn2)CC1	none
COc1ccc(CCN2CC(=O)N(c3ccccc3)C3CS(=O)(=O)CC32)cc1 (configuration not stated)	none
CC(C)c1nnc(NC(=O)c2ccc(S(=O)(=O)NC3CC3)cc2)s1	none
CC1(C)CC(=O)C2=C(C1)NC1=C(C(=O)CC(C)(C)C1)C2c1cccs1	none
COCCNC(=O)CCc1c(C)nn(-c2nc(C)c(C)c(=O)[nH]2)c1C	none
CCc1cnc2c(c1SCC(=O)N1CCC(Cc3ccccc3)CC1)c(=O)n(C)c(=O)n2C	none
CCOc1ccc(S(=O)(=O)NCCOc2ccc(-c3ccccc3)nn2)cc1	AMPAR-TARP mod active
O=C(CSc1nc2c(c(=O)[nH]1)CN(Cc1ccccc1)CC2)NCc1ccc2c(c1)OCO2	none (no result: GIRK2 act)
Cn1c(C(F)(F)F)nn(CCNC(=O)C2(c3ccc(Cl)cc3)CCCC2)c1=O	none
Cc1cc(-c2nnc(NC(=O)COc3ccccc3)o2)n(C)n1	none (no result: AMPAR-TARP mod)
COc1ccc(S(=O)(=O)NCCOc2ccc(-c3ccc(F)cc3)nn2)c(OC)c1	none
CCOc1ccc(-n2nnnc2CN2CCN(C(=O)c3c(C)noc3C)CC2)cc1	none
CCOc1ccc(C(C)C)cc1S(=O)(=O)Nc1cccc(-c2ccc(=O)n(C)n2)c1	none
CS(=O)(=O)c1ccc2nc(NC(=O)c3ccc(=O)n(Cc4ccc(Cl)cc4)c3)sc2c1	AMPAR-TARP mod active
Cn1ccc(C(=O)N=c2sc3cc4c(cc3n2C)OCCO4)n1	none
